The source of these data is the OligoGym collection.
Note: reference of the scale not given here.

One test addresses PPIA. Description: pooled miR-30 sensor sort-seq; sequence = guide strand. The settings on record: shRNA.
Sequence TAAACTTAACTCTGCAATCCAG gave a sensor-assay potency score (higher = more potent) of -0.459.
On the same count and under the same terms, the figure for AAACTTAACTCTGCAATCCAGC is -0.893.
The same measure, in the same setting: in the case of TTTCACTTTGCCAAACACCACA it was -0.879.

The target of the next test is PPIF. Described as above. The conditions noted are these: shRNA.
The sequence TATTTTCTTCACGACGTCCATG showed a sensor-assay potency score (higher = more potent) of -0.975.
In the case of TAAACAGGTATTAGAGTCCTTT, the sensor-assay potency score (higher = more potent) was -0.324.
Still for that read-out and setting: in the case of TTCTATTTTCTTCACGACGTCC it was -0.712; in that of TAGCCATGGACAGGACACCTGG, -1.46.
Same read-out and setting: the figure for TCTGTGATGACAATCTTCTTGG is 0.0684.
TGACCGAACACAACATGCTTGC displayed a sensor-assay potency score (higher = more potent) of -0.464.
Same read-out and setting: the figure for TGTGATGACAATCTTCTTGGAT is 0.322; for TTTCACTTCTAGTCAATCTTGT it is 0.721.
Take TTCAGCTCCAGCACCACGCGGC: the sensor-assay potency score (higher = more potent) is -0.501.
In the case of TAGGAAGACAATATTAAACAGG, the sensor-assay potency score (higher = more potent) is -0.559.
Still for that read-out and setting: the figure for TTCACTTCTAGTCAATCTTGTT is -0.0767; for TTAAACAGGTATTAGAGTCCTT it is -0.0918.

The target of another test is PPIL1. Described as above. The settings on record: shRNA.
The sequence TTCTATGTCATCTAGAAGCTGG had a sensor-assay potency score (higher = more potent) of 0.291.
Still for that read-out and setting: the figure for TTCTGTGGAATTTTGTGCCATT is -0.861; for TTAGCATTACATGTCATTCTAT it is -0.539; for TTGGATCATGAAGTCTTTGATA it is -1.36.
On the same count and under the same terms, in the case of TTCACGTCGTCCACAGGGCGGT it was -0.967.
TAGATGCACCACCTCGACCTGT showed a sensor-assay potency score (higher = more potent) of -1.02.
On the same count and under the same terms, in the case of TAGATAGATGCACCACCTCGAC it was -1.34.
Same read-out and setting: the figure for TGTAGTAACCTCGACGAGCCAA is -0.207; for TATGTCATCTAGAAGCTGGTTC it is 0.329; for TTACATGTCATTCTATGTCATC it is -1.08.
Still for that read-out and setting: in the case of TAAAATGTACTTCCATCTCTAA it was -0.493.
The sequence TAGCATTACATGTCATTCTATG came in with a sensor-assay potency score (higher = more potent) of -0.73.

The next test deals with PPM1D. Described as above. The settings on record: shRNA.
TTTTACAGCAACTTATACCCTA: the sensor-assay potency score (higher = more potent) was 0.379.
Still for that read-out and setting: in the case of TTTAACAGAGTTCTTTCGCTGT it was 0.0988.
Same read-out and setting: in the case of TTGAGGGTATGACTACACCTTG it was -1.21; in that of TATAATATACTTGTGCTTCTGA, 0.584; in that of TTGGACTCTTCTAATGTCCTTT, -0.026.
The same measure, in the same setting: the figure for TTGAGTAACGTCCTCCATGTAC is -0.62; for TAACAGAGTTCTTTCGCTGTGA it is 0.0976; for TTTCTTTAAACATTTAGCCCTA it is -0.501.
In turn, TTTTTTCTCCTCTTGGTCCTGG registered a sensor-assay potency score (higher = more potent) of 0.387.
Same read-out and setting: the figure for TTTACAGCAACTTATACCCTAA is -0.288; for TTCGATTCGTTCTCTTTCCTTG it is 0.00604.
With TATACTTGTGCTTCTGAGGGTC, the sensor-assay potency score (higher = more potent) came to 0.801.
